Assay [1] is described as follows: P-glycoprotein substrates identified in KB-8-5-11 adenocarcinoma cell line, qHTS therapeutic library screen (AID 1346987). Note: nearly all actives have a fitted effect of over 65% in size. Note: potency is the fitted concentration of half-maximal effect. The essentials: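 KB-8-5-11, a colchicine-selected P-gp-overexpressing KB-3-1 subline, was grown without colchicine for the assay. Cells were seeded at 500 cells/well, dosed in concentration-response and incubated 72 h at 37 degree C, 5% CO2. Viability was read by CellTiter-Glo luminescence.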

A short description of assay [2]: qHTS assay for small molecule activators of the p53 signaling pathway (AID 651743; active = well fitted activation curve with a large enough effect in the signal ratio, not every such curve was filed as active; the % refers to the signal ratio; note: series mostly up to about 92 µM; % of control where 0% means no effect). To be noted: HCT-116 p53RE-bla, beta-lactamase FRET ratio, 16 h; hits give high values. The essentials: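 Cell-based beta-lactamase reporter (p53 response elements, HCT-116 background). After a 5-hour preincubation, cells received compound for 16 hours at 37 C; substrate development ran 2 hours at room temperature.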

Assay [3] in a line: qHTS assay for small molecule activators of the nuclear factor-kappa B (NF-kB) signaling pathway (AID 651749; active = well fitted activation curve with a large enough effect in the signal ratio; the % refers to the signal ratio; note: series mostly up to about 77 µM; % of control where 0% means no effect). To be noted: NF-kB-bla ME-180 cells, beta-lactamase FRET ratio, 16 h; hits give high values. In outline:
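Screening used 2,000 ME-180 reporter cells per well exposed to pinned compound (23 nL) or DMSO; after 16 hr at 37C, beta-lactamase expression under NF-kB control was assessed through FRET.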

The nature of assay [4]: qHTS assay for environmental chemicals that activate the Aryl hydrocarbon Receptor (AhR) signaling pathway (AID 651777). Note: % of control where 0% means no effect; nearly all actives have a fitted effect of over 15% in size. To be noted: 1A2-DRE human hepatoma cells, luciferase, 24 h; activation: hits give high values. The essentials:
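Human hepatoma 1A2-DRE cells stably carrying a DRE/CYP1A2 promoter–luciferase reporter, 1,200 cells/well, exposed to compound 24 hr at 37 C. Luciferase read by One-Glo luminescence after 30 min at room temperature; increased signal marks AhR activation.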

The target of assay [5] is Peroxisome proliferator-activated receptor alpha (Homo sapiens) (UniProt Q07869). Briefly: qHTS assay for small molecule agonists of the peroxisome proliferator-activated receptor alpha (PPARalpha) signaling pathway (AID 651778). Note: % of control where 0% means no effect. To be noted: PathHunter PPARalpha complementation, chemiluminescence, 6 h; hits give high values. The essentials: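 Cells plated at 2,000/well and held overnight at 37 C, 5% CO2, then compound added by pin tool for 6 hr; after PathHunter detection reagent and 60 min at room temperature, chemiluminescence from enzyme complementation was read.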

Assay [6] is described as follows: qHTS assay for small molecule agonists of the antioxidant response element (ARE) signaling pathway measured by Nrf2-dependant transcriptional activity (AID 720636; active = well fitted curve in the direction sought with a large enough effect in the repeat runs; an effect the other way counts as inactive or inconclusive; note: % of control where 0% means no effect). The essentials: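 ARE-luc HepG2 cells carrying an Nrf2-responsive luciferase reporter, in medium with 1% dialyzed FBS, exposed to compound for 16 hr at 37 C, 5% CO2. Luminescence read 30 min after ONE-Glo addition.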

Assay [7] can be described thus: qHTS assay for small molecule agonists of the antioxidant response element (ARE) signaling pathway measured by Nrf2-dependant transcriptional activity - cell viability counter screen (AID 720653; active = well fitted curve in the direction sought with a large enough effect in the repeat runs; an effect the other way counts as inactive or inconclusive; note: % is set by controls: 0 for no effect and ±100 for the full control effect). Conditions: ARE-bla HepG2 viability, CellTiter-Glo ATP luminescence, 16 h; hits give low values. In outline:
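ARE-bla HepG2 cells (2,000/well) rested 5 hrs at 37C/5% CO2, then exposed to compounds in DMSO for 16 hrs. Viability was read in the same wells as intracellular ATP by luminescence, 30 min at room temperature after reagent addition.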

A short description of assay [8]: qHTS Assay for Identifying Gametocytocidal Compounds (AID 743244).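 Note: % is set by controls: 0 for no effect and ±100 for the full control effect; actives lower the fluorescent signal which means gametocytes are killed.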 Conditions: P. falciparum 3D7 stage III-V gametocytes, alamarBlue, 72 h; max response: hits give low values. In outline: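 Fluorescence at Ex 525/Em 598 nm, recorded 24 h after alamarBlue addition, reports residual metabolic activity of 3D7 gametocytes (stages III–V) following 72 h compound exposure at 37 °C, 5% CO2.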

Assay [9] in a line: qHTS assay for cell viability of HEK293 cells (AID 743288). Note: % is set by controls: 0 for no effect and ±100 for the full control effect; nearly all actives have a fitted effect of over 50% in size. Conditions: ATP luminescence (CellTiter-Glo), 18 h, hits give low values. The essentials:
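The Tox21 protocol used parental HEK293 cells treated for 18 h at 37 C with compounds delivered by pintool; ATP-coupled luminescence after 30 min at room temperature gave viability.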

Assay [10] in a line: qHTS assay for cell viability of the p53RE-bla HCT-116 cell line (AID 743292). Note: % is set by controls: 0 for no effect and ±100 for the full control effect; nearly all actives have a fitted effect of over 55% in size. The essentials: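 CellSensor p53RE-bla HCT-116 cells (4,000/well) pre-incubated 5 h at 37 C, then exposed to compounds in DMSO for 16 h at 37 C. Viability read as ATP content by CellTiter-Glo luminescence after 30 min at room temperature.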
A short description of assay [11]: NS1 protein of Zika virus - qHTS assay to identify small molecule inhibitors in human HEK 293 cells (AID 1347053).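 Note: series mostly up to about 46 µM; plate controls were infected untreated cells for no effect and uninfected cells for full effect; nearly all actives have a fitted effect of over 55% in size.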 In outline: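 HEK 293 cells, seeded 20 h at 37 C, were pretreated with compound 1 h, then infected with ZIKV MR766 (MOI = 0.5) for 24 h. NS1 was read by TR-FRET with two anti-NS1 antibodies, normalized to uninfected and infected wells.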
Assay [12] in a line: qHTS of pediatric cancer cell lines to identify multiple opportunities for drug repurposing: Primary screen for TC32 cells (AID 1347089). Note: % is set by controls: 0 for no effect and ±100 for the full control effect; nearly all actives have a fitted effect of over 60% in size. The essentials:
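Measured quantity: luminescence from CellTiter-Glo, reflecting metabolically active TC32 cells following 48 h of compound. Curves came straight from multi-point titrations, with 8 or 11 points in primary and 11 in confirmatory screening.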

Assay [13] concerns the target Tumor necrosis factor (Homo sapiens) (UniProt P01375). The assay is described as follows: qHTS assay to identify small molecules that stimulate Tumor Necrosis Factor-alpha (TNF-alpha) secretion (AID 651757; active = well fitted curve in the direction sought with a large enough effect in the signal ratio; the % refers to the signal ratio; note: 0% is about no effect). In outline:
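THP-1 cells (3000/well) exposed to compounds 17 hrs at 37 C. Secreted TNF-alpha detected by HTRF with cryptate- and XL665-labeled anti-TNF-alpha antibodies after 3 hr at room temperature.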

Assay [14] concerns the target Nuclear receptor ROR-gamma (Homo sapiens) (UniProt P51449). The assay is described as follows: qHTS assay for small molecule antagonists of the retinoid-related orphan receptor gamma (ROR-gamma) signaling pathway (AID 651802).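 Note: luciferase reporter luminescence driven by ROR response element; series mostly up to about 92 µM; % is set by controls: 0 for no effect and ±100 for the full control effect; nearly all actives have a fitted effect of over 60% in size.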 The essentials: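 CHO cells with TET-inducible ROR-gamma and RORE-luciferase reporter, dosed then doxycycline-induced. After 16 h at 37C, One-Glo luminescence read; decreased signal indicates antagonism.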

Assay [15] can be described thus: qHTS assay for small molecule antagonists of the retinoid-related orphan receptor gamma (ROR-gamma) signaling pathway - cell viability counter screen (AID 720652; active = well fitted curve in the direction sought with a large enough effect in the repeat runs; an effect the other way counts as inactive or inconclusive;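 note: series mostly up to about 92 µM; compound exposure lasted 16 hr before ATP read; % is set by controls: 0 for no effect and ±100 for the full control effect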). In outline:
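CHO cells carrying TET-inducible ROR and RORE-luciferase reporter, plated 5 hr, then dosed with compound plus doxycycline. After 16 hr at 37 C, viability read as intracellular ATP by CellTiter-Glo luminescence.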

Here are results for 28 compounds from PubChem BioAssay (NCATS).

SMILES strings stand for the structures. A number with no mark means an inactive call. Results filed as inconclusive are left out. Activity calls are given as the source filed them. Unless noted, calls come from the whole dose curve; as a rule, active = well fitted curve in the direction sought with a large enough effect; inconclusive = small, poorly fitted or top-dose-only effect, or another doubt; inactive = no such curve, though single readings can be large; an effect the other way counts as inactive or inconclusive.

Peroxisome proliferator-activated receptor alpha (Homo sapiens), sequence (Q07869 whole entry, looked up): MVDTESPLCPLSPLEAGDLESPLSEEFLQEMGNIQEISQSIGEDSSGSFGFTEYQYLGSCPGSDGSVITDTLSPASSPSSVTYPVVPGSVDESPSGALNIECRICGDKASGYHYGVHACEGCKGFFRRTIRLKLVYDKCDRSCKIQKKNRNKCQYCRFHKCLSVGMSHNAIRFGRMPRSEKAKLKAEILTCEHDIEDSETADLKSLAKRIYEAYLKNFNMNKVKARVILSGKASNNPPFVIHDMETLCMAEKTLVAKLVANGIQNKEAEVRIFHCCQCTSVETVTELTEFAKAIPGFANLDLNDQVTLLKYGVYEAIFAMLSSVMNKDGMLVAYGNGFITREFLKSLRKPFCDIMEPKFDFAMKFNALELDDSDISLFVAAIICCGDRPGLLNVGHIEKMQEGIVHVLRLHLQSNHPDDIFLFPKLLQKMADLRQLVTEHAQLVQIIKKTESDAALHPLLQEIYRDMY
Nuclear receptor ROR-gamma (Homo sapiens), sequence (P51449 whole entry, looked up): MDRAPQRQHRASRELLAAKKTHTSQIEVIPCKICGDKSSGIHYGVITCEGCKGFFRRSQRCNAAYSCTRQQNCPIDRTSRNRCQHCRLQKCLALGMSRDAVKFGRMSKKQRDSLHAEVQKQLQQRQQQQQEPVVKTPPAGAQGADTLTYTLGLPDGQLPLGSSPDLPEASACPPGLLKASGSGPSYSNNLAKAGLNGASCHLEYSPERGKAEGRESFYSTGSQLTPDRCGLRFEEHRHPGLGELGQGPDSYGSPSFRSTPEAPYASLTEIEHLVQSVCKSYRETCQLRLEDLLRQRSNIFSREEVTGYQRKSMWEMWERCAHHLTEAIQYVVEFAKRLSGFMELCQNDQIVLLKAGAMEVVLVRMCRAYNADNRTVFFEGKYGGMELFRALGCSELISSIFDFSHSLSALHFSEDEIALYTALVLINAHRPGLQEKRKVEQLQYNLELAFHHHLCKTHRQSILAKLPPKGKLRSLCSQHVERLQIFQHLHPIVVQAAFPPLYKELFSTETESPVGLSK
Tumor necrosis factor (Homo sapiens), sequence (P01375 whole entry, looked up): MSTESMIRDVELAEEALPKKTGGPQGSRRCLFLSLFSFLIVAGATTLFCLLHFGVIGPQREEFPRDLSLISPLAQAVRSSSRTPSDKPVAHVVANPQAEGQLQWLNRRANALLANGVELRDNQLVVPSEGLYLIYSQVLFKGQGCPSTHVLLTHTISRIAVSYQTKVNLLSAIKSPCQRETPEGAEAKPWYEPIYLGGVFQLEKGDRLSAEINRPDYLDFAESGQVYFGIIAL

For the compound `CC1=C(C(=O)O[C@@H]2O[C@H](COC3OCC(O)C(O)C3O)[C@@H](O)[C@H](O)[C@H]2O)C(C)(C)CCC1` (stereo partly specified), in assay [1], the Potency entry was “inactive”.
Consider `CC1COC2(OC3CC4C5CC(O[C@@H]6O[C@H](C)[C@@H](O[C@@H]7O[C@@H](C)[C@H](O)[C@@H](O)[C@H]7O)[C@H](O)[C@H]6O)C6CC(O)CCC6(C)C5CCC4(C)C3C2C)C(O)C1` (stereo partly specified), for which, in assay [1], the Potency result is “inactive”.
For the compound `C=CC/C=C\C/C=C\CCCCCCCc1cccc(O)c1C(=O)O`, the Potency entry in [1] was “inactive”.
Turning to `COc1cc(-c2ncn(/C=C\C(=O)OC(C)C)n2)cc(C(F)(F)F)c1`, the Potency in assay [1] was 0.259 µM (active).
In the case of `CC(=O)O[C@H]1C(=O)[C@@]2(C)[C@H]([C@H](OC(=O)c3ccccc3)[C@]3(O)C[C@H](OC(=O)[C@H](O)[C@@H](NC(=O)c4ccccc4)c4ccccc4)C(C)=C1C3(C)C)[C@]1(OC(C)=O)CO[C@@H]1C[C@@H]2O`, the activation was 23.6% in assay [2], 4.74% in assay [3] and 0.595% in [4]. Also, the max response in assay [5] was -1.23%; in [7] it was -7.37%; in [8], -7.34%; in assay [9], -10.4%. For the same compound, the result in assay [6] and in assay [10] was inactive. In addition, in assay [1], the Potency is 0.873 µM (active).
With `CC/C=C\CCO[C@@H]1O[C@H](CO[C@@H]2OC[C@H](O)[C@H](O)[C@H]2O)[C@@H](O)[C@H](O)[C@H]1O`, the Potency result in assay [1] was “inactive”.
In the case of `CCOCCOC(=O)/C=C/c1ccc(OC)cc1`, the Potency entry in assay [11] was “inactive”. Also, in assay [12], the compound was classed as inactive.
Consider `CC(=O)OC[C@@]12C(=O)C[C@@H](C)[C@]3(C[C@@H](c4ccoc4)O[C@H]3OC(C)=O)[C@H]1CCC[C@]21CO1`, for which, in assay [1], the Potency entry is “inactive”.
Turning to `CN[C@H](C(=O)N[C@H](C(=O)N(C)[C@H](/C=C(\C)C(=O)O)C(C)C)C(C)(C)C)C(C)(C)c1ccccc1`, the Potency in assay [1] was 0.0184 µM (active).
Still for that read-out and setting: for `CC(C)[C@@](C)(O)[C@@H]1CN(c2nc(-c3[nH]nc4ncccc34)c(F)cc2Cl)CCN1` the value was 6.51 µM (active).
For the compound `C[C@@H]1O[C@@H](O[C@@H]2[C@@H](O[C@@H]3O[C@@H](C)[C@H](O[C@@H]4OC[C@H](O)[C@H](O[C@@H]5OC[C@@H](O)[C@H](O)[C@H]5O)[C@H]4O)[C@@H](O[C@@H]4OC[C@](O)(CO)[C@H]4O)[C@H]3O)[C@H](OC(=O)[C@]34CCC(C)(C)C[C@H]3C3=CCC5[C@@]6(C)C[C@H](O)[C@H](O[C@@H]7O[C@H](CO[C@@H]8OC[C@H](O)[C@H](O)[C@H]8O)[C@@H](O)[C@H](O)[C@H]7O)C(C)(C)C6CC[C@@]5(C)[C@]3(C)C[C@H]4O)OC[C@H]2O)[C@H](O)[C@H](O)[C@H]1O` (stereo partly specified), the outcome in [1] is “inactive [at 9.29 µM]”.
As for `CCO[C@@H]1OC(=O)C[C@@H]1NC(=O)[C@@H]1CCCN1C(=O)[C@@H](NC(=O)c1ccc(N)c(Cl)c1)C(C)(C)C`, the Potency result in assay [1] is “inactive”.
Consider `C=C(C)[C@@H]1CC[C@]2(C)CC[C@]3(C)[C@H](CC[C@@H]4[C@@]5(C)CC[C@@H](O)C(C)(C)[C@@H]5CC[C@]43C)[C@@H]12`, for which, in assay [1], the Potency entry is “inactive”.
On to `COc1cccc2cc3c(c(O[C@@H]4O[C@H](CO[C@@H]5O[C@H](CO)[C@@H](O)[C@H](O)[C@H]5O)[C@@H](O)[C@H](O)[C@H]4O)c12)C(C)OC3=O` (stereo partly specified), for which, in assay [1], the Potency entry is “inactive”.
Turning to `CC(C)(O)/C=C/C1=CC(=O)[C@@](C)(O)C[C@H]1O`, the Potency entry in assay [1] was “inactive”.
For `CCc1c(C)nc2c(-c3cnn(-c4cc(CO)ccn4)c3)c[nH]n2c1=O`, the Potency entry in assay [1] is “inactive”.
As to `O=C(/C=C/c1cccc(S(=O)(=O)Nc2ccccc2)c1)NO`, the Potency in assay [1] was 2.82 µM (active).
`CCC(C(=O)O)c1ccc(N2Cc3ccccc3C2=O)cc1` (stereo unspecified): the Potency entry in assay [11] was “inactive”. Moreover, the compound was classed as inactive in [12].
Take `CCN1CCN(Cc2ccc(NC(=O)c3ccc(C)c(/C=C/c4cnc5[nH]ccc5c4OC)c3)cc2C(F)(F)F)CC1`: the Potency in assay [1] was 23.1 µM (active).
As for `CC(=O)O[C@@H]1CC(C)=C2[C@H]1[C@H](C)CC[C@H]2/C=C(\C)C(=O)O`, the activation in [2] was -5.82%; in assay [3], 0.932%; in [4], -0.287%. Besides, the compound was classed as inactive in [13], in assay [14], in assay [6], in assay [15] and in assay [10]. The max response in [5] was -0.232%; in [7] it was -16.1%; in assay [9], -5.49%. Moreover, in [1], the Potency entry was “inactive”.
Regarding `N#C[C@@H]1C[C@H](F)CN1C(=O)CNC1[C@H]2CN(C(=O)c3ccc(F)cc3)C[C@@H]12` (stereo partly specified), the Potency result in assay [1] was “inactive”.
Turning to `O=C(Nc1ccc(S(=O)(=O)Nc2ccccc2Cl)c(Cl)c1)c1ccccn1`, the Potency entry in assay [1] was “inactive”.
On to `C/C=C/C=C/[C@@H]1O[C@](O)([C@H](CC)C(=O)NC/C=C/C=C(\C)[C@@H](OC)[C@@H](C)C2OC(/C=C/C=C/C=C(\C)C(=O)c3c(O)cc[nH]c3=O)[C@H](O)[C@@H]2O)[C@H](O)[C@H](O)C1(C)C` (stereo partly specified), for which the Potency entry in assay [1] was “inactive”.
Regarding `CC1CCC2(OC1)OC1CC3C4CC=C5CC(O)CC(O[C@@H]6OC[C@@H](O)[C@H](O)[C@H]6O)C5(C)C4CCC3(C)C1(O)C2C` (stereo partly specified), in [1], the Potency entry is “inactive”.
As to `NC(=O)Nc1cc(-c2cccc(F)c2)sc1C(=O)NC1CCCNC1` (stereo unspecified), the Potency in assay [1] was 8.2 µM (active).
The same measure, in the same setting: for `CC1=CC(=O)CC(C)(C)C1CCC(C)O[C@@H]1O[C@H](CO[C@@H]2OC[C@@H](O)[C@H](O)[C@H]2O)[C@@H](O)[C@H](O)[C@H]1O` (stereo partly specified) the value was “inactive”.
In the case of `O=C(O)c1ccccc1NCCc1ccccc1`, the Potency result in assay [11] was “inactive”. For the same compound, in [12], the result was inactive.
As to `CC1(C)CC[C@]2(C(=O)O[C@@H]3O[C@H](CO)[C@@H](O)[C@H](O)[C@H]3O)CC[C@]3(C)C(=CCC4[C@@]5(C)CC[C@H](O[C@@H]6O[C@H](C(=O)O)[C@@H](O)[C@H](O[C@@H]7O[C@H](CO)[C@H](O)[C@H](O)[C@H]7O)[C@H]6O)C(C)(C)C5CC[C@]43C)C2C1` (stereo partly specified), the outcome in [1] is “inactive [at 9.29 µM]”.
